Consider 24 sequences from the supplement of paper PMC6555819.

The subject of the experiment is LXRb:RXRa (NR concentration 270 nM, RXRa partner concentration 90 nM). The experiment can be described thus: PBM binding z-score (relative to random genomic background probes); higher = stronger binding; sequences stand for … in GC…GCGATTGACAGCGTAGAATGAAGG
Here is the method:
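Protein-binding microarray (Agilent 4x180K custom design, double-stranded 60-nt probes: 5' GC cap, 34-nt variable region, 24-nt constant primer region; full probe sequence given). Purified or IVT nuclear receptor:RXRα heterodimers (3:1 NR:RXRα, mostly 270:90 nM) or homodimers were incubated for 1 h in PBS with 2% milk and no ligand, then detected with Alexa488 antibodies. Fluorescence from o1-orientation probes (~5 replicates averaged) was converted to z-scores against 500 random hg19 background probes. Variable regions are seed direct-repeat (DR0–DR5) sites, all their single-nucleotide variants and half-site ablations.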
With CGCACTAGGTCATCCAGGACAGTGAATACATTGA, the PBM binding z-score was 2.21.
CGAACTAGGTCGTCCAGGACAGTGAATACATTGA returned a PBM binding z-score of 0.123.
Under CAAACTAGGTCAAGAGGTCAAAGTTCGCTTCCCG stands 6.05; under CCTTAAGGGTCACGAGGTTATAGCACGACGAGCG, 5.38.
With TAGCCTAGGTCATGCGGCCCAGTATAGTGTCGGC the figure was 1.69.
For CGTCCAAGGTCATAGAGGTCAGTGAATGCCGAGT, the PBM binding z-score is 5.69.
With GCTGCTAGGTCAACTGATGGTCATCTAAAGCTCG, the PBM binding z-score worked out at 2.18.
On to CGTCCAAGGTCACGGTCAGTGAAAGAGACTCGAA, for which the PBM binding z-score worked out at 4.76.
Under CCTTACGGGTCACGAGGTCATAGCACGACGAGCG stands 5.05.
Sequence ATCGAAAGGTCCAAGGTGAGTATACCCACCCGAA gave a PBM binding z-score of 0.126.
In turn, AGAATGAGGTCACCAAAGATCAGGGAAACGCTTG came in with a PBM binding z-score of 5.13.
As to CAAACTAGGTCACAGTGGTCAAAGTCCGTGCGTA, the PBM binding z-score was 2.4.
CCTGCTAGGTCATGGTCAGCGAATCTACAGTATG showed a PBM binding z-score of 1.54.
TAGCCTAGGTCATTCAGGGGCCAGCATAGAAAGC registered a PBM binding z-score of 3.03.
As for GGAACGAGGGCATTCGAGTTCATAGCATGGCGAT, the PBM binding z-score stood at 3.44.
Under CGAACTAGGTCACCCAGGACAGTGAATACATTGA stands 1.93; under CAGCATAGGTCAGGGCCAGTATAGGAGGAACGTT, 1.98.
As for GATATAGGGTCAGCTAGAGGCCAGAGTATGGAAA, the PBM binding z-score worked out at 2.77.
ATCGAAAGGTCGACGAGGTGAGTAAACACCGTTT had a PBM binding z-score of 2.87.
Turning to TAGCCTAGGTCATTCAGGGGCAAGTATAGAAAGC, the PBM binding z-score was determined as 4.97.
With ATATGTAGGTTACATCCGGGTCATCCAGGCTATG the figure was 2.76.
For the sequence AGTCAAAGTTCATCTAGGTAACATAAGATATGCT, the PBM binding z-score stood at 3.93.
The sequence AGTCAAAGTTCATCTAGGTCACGTAAGATATGCT registered a PBM binding z-score of 4.9.
The sequence CCTCGGAGGACAACAGGAGGTCATAGCTGCCAGA gave a PBM binding z-score of 3.15.
